The values below come from the antibiotic and cytotoxicity screens of Wong et al. (2023).

In all, about 39,000 compounds went through this assay and about 1,500 (3.8%) were called active. Only a selection was taken, and actives are over-represented in it overall.

The experiment relates to HSkMC (human skeletal muscle cells). Nature of the experiment: cytotoxicity call (relative viability < 0.9). The settings on record: 10 µM.
For the compound `C[C@H](CO)N1C[C@H](C)[C@@H](CN(C)Cc2ccc(Oc3ccccc3)cc2)Oc2ccc(NC(=O)Nc3ccc(F)cc3)cc2C1=O`, the cytotoxicity call was “inactive”.
In the case of `C[C@H]1CN([C@@H](C)CO)C(=O)c2cc(NC(=O)Cn3cnnn3)ccc2O[C@@H]1CN(C)C(=O)NC1CCCCC1` it was “inactive”; in that of `Cc1ccc(-c2ccc3c(c2)O[C@H](CN(C)C(=O)CN(C)C)[C@H](C)CN([C@@H](C)CO)S3(=O)=O)cc1`, “inactive”.
Take `CO[C@@H]1CN(C)C(=O)c2cc(NS(=O)(=O)CC(F)(F)F)ccc2OC[C@@H](C)N(C(=O)NC(C)C)C[C@@H]1C`: the cytotoxicity call is “inactive”.
For the compound `COC(=O)[C@@H](N)c1cccc(OC)c1`, the cytotoxicity call was “inactive”.
With `COc1ccccc1CNC(=O)C[C@@H]1C[C@H]2c3cc(NC(=O)c4ccc5c(c4)OCO5)ccc3O[C@H]2[C@H](CO)O1`, the cytotoxicity call is “active”.
As for `C[C@H](CO)N1C[C@H](C)[C@@H](CN(C)CC2CCCCC2)OCCCC[C@H](C)Oc2ccc(NC(=O)CCCCCC(=O)Nc3ccccc3N)cc2C1=O`, the cytotoxicity call was “inactive”.
Consider `C[C@H]1CN([C@@H](C)CO)C(=O)Cc2cc(NC(=O)Cc3cn(C)c4ccccc34)ccc2O[C@H]1CN(C)Cc1ccc(Cl)c(Cl)c1`, for which the cytotoxicity call is “active”.
As for `Cc1ccc(S(=O)(=O)N(C)C[C@H]2Oc3c(NC(=O)C4CC4)cccc3C(=O)N([C@@H](C)CO)C[C@H]2C)cc1`, the entry is “inactive”.
With `C[C@@H]1CCCCO[C@@H](CN(C)C(=O)Nc2ccccc2)[C@H](C)CN([C@H](C)CO)C(=O)c2cc(NC(=O)Nc3ccccc3)ccc2O1`, the cytotoxicity call is “inactive”.
Regarding `C=CCC[C@H](Cc1ccc(F)cc1)C(=O)OC[C@@H](Cc1c[nH]c2ccccc12)NC(=O)[C@H](CC=C)CC(=O)N(CCO)Cc1ccccc1`, the cytotoxicity call is “active”.
In the case of `C[C@@H]1CN([C@H](C)CO)C(=O)Cc2cc(NC(=O)C3CCCCC3)ccc2O[C@@H]1CN(C)Cc1ccc(-c2ccccc2)cc1`, the cytotoxicity call was “active”.
As to `C[C@@H]1CN([C@H](C)CO)C(=O)c2cccc(NC(=O)Nc3ccc(F)cc3)c2O[C@@H]1CN(C)Cc1ccc(-c2ccccc2)cc1`, the cytotoxicity call is “inactive”.
In the case of `CN1CCN(c2nc3c(c(=O)[nH]c(=O)n3C)n2CC(=O)c2ccc(Cl)cc2)CC1`, the cytotoxicity call was “inactive”.
In the case of `C[C@@H]1CN([C@H](C)CO)C(=O)c2cc(NS(=O)(=O)c3cn(C)cn3)ccc2O[C@@H]1CN(C)Cc1ccc(C(=O)Nc2ccccc2N)cc1`, the cytotoxicity call is “inactive”.
In the case of `C[C@@H]1CN([C@H](C)CO)C(=O)c2cc(NS(C)(=O)=O)ccc2O[C@@H](C)CCCCO[C@@H]1CN(C)C(=O)CCCN(C)C` it was “inactive”.
With `C[C@H]1CN([C@@H](C)CO)C(=O)Cc2cc(NC(=O)CCC(F)(F)F)ccc2O[C@H]1CN(C)S(=O)(=O)c1cccs1`, the cytotoxicity call was “inactive”.
As for `Cc1cc(C(=O)Nc2cccc3c2O[C@H](CN(C)S(=O)(=O)c2cccs2)[C@H](C)CN([C@H](C)CO)C3=O)n(C)n1`, the entry is “inactive”.
As to `CN(C)C(=O)c1cccc(-c2cccc(-c3nc(C(=O)NC4CCCCC4)cc4c3[C@@H](CCO)N([S@](=O)C(C)(C)C)C4)c2)c1`, the cytotoxicity call is “inactive”.
As for `C[C@H]1CN([C@@H](C)CO)C(=O)c2cc(NS(=O)(=O)c3cn(C)cn3)ccc2O[C@H]1CN(C)S(C)(=O)=O`, the cytotoxicity call is “inactive”.
In the case of `C[C@@H]1CCCCO[C@H](CN(C)Cc2ccc(C(F)(F)F)cc2)[C@H](C)CN([C@H](C)CO)C(=O)c2cc(NS(=O)(=O)c3ccc(Cl)cc3)ccc2O1`, the cytotoxicity call is “inactive”.
For `CC(C)NC(=O)Nc1ccc2c(c1)C(=O)N([C@@H](C)CO)C[C@@H](C)[C@@H](CN(C)C(=O)NC1CCCCC1)O2`, the cytotoxicity call is “inactive”.
In the case of `CC(C)(C)CC(C)(C)c1cc(Cc2cc(C(C)(C)CC(C)(C)C)cc(-n3nc4ccccc4n3)c2O)c(O)c(-n2nc3ccccc3n2)c1` [listing 1 of 2 here] it was “inactive”; in that of `CC(C)(C)CC(C)(C)c1cc(Cc2cc(C(C)(C)CC(C)(C)C)cc(-n3nc4ccccc4n3)c2O)c(O)c(-n2nc3ccccc3n2)c1` [listing 2 of 2 here], “inactive”.
In the case of `C[C@@H]1CN([C@@H](C)CO)C(=O)Cc2cc(NS(=O)(=O)c3ccccc3)ccc2O[C@H]1CN(C)Cc1ccc(Cl)c(Cl)c1` it was “active”; in that of `CC(C)NC(=O)Nc1ccc2c(c1)C(=O)N([C@H](C)CO)C[C@@H](C)[C@H](CN(C)Cc1ccccc1)OCCCC[C@H](C)O2`, “inactive”.
On to `C[C@@H]1CN([C@@H](C)CO)C(=O)c2cccc(NC(=O)c3ccc(-c4nccs4)cc3)c2O[C@@H]1CN(C)Cc1ccccc1`, for which the cytotoxicity call was “inactive”.
On to `C[C@@H]1CN([C@@H](C)CO)C(=O)c2cc(NS(=O)(=O)c3ccc(Cl)cc3)ccc2O[C@@H]1CN(C)Cc1ccc(Oc2ccccc2)cc1`, for which the cytotoxicity call was “active”.
With `C[C@@H]1CCCCO[C@H](CN(C)C(=O)c2ccccc2)[C@@H](C)CN([C@@H](C)CO)C(=O)c2cc(NC(=O)Nc3ccc(F)cc3)ccc2O1`, the cytotoxicity call was “inactive”.
As for `Cc1noc(C)c1S(=O)(=O)Nc1ccc2c(c1)C(=O)N([C@H](C)CO)C[C@H](C)[C@H](CN(C)Cc1ccc(Cl)c(Cl)c1)OCCCC[C@@H](C)O2`, the cytotoxicity call is “inactive”.
In the case of `COC(=O)C[C@@H]1CC[C@@H]2[C@H](COC[C@H](O)CN2S(=O)(=O)c2ccc(F)cc2)O1` it was “inactive”; in that of `CN1N=C2CCN(C(=O)[C@@H](COCc3ccccc3)NC(=O)C(C)(C)N)C[C@@]2(Cc2ccccc2)C1=O`, “inactive”.
Turning to `C[C@H]1CN([C@@H](C)CO)C(=O)c2cc(NC(=O)Nc3ccc(C(F)(F)F)cc3)ccc2O[C@H]1CN(C)C(=O)Nc1ccc2c(c1)OCO2`, the cytotoxicity call is “inactive”.
As to `C[C@@H]1CN([C@H](C)CO)C(=O)Cc2cc(NC(=O)CCCCCC(=O)Nc3ccccc3N)ccc2O[C@H]1CN(C)CC1CCCCC1`, the cytotoxicity call is “inactive”.
In the case of `COc1ccc(NC(=O)N(C)C[C@@H]2Oc3ccc(NC(=O)Cn4cnnn4)cc3CC(=O)N([C@H](C)CO)C[C@H]2C)cc1` it was “inactive”; in that of `C[C@H]1CCCCO[C@H](CN(C)Cc2ccc(C(=O)O)cc2)[C@@H](C)CN([C@@H](C)CO)C(=O)c2cc(NC(=O)C3CCCCC3)ccc2O1`, “inactive”.
As for `C[C@H](CO)N1C[C@H](C)[C@H](CN(C)C(=O)NC2CCCCC2)Oc2ccc(NS(C)(=O)=O)cc2CC1=O`, the entry is “inactive”.
For `COCC#Cc1ccc2c(c1)O[C@@H](CN(C)C(=O)C1CCOCC1)[C@H](C)CN([C@@H](C)CO)S2(=O)=O`, the cytotoxicity call is “inactive”.
In the case of `C[C@@H]1CN([C@@H](C)CO)C(=O)Cc2cc(NS(=O)(=O)c3ccc(F)cc3)ccc2O[C@H]1CN(C)Cc1ccc(Cl)c(Cl)c1` it was “inactive”.
For `C[C@@H]1CN([C@@H](C)CO)C(=O)Cc2cc(NC(=O)CCC(F)(F)F)ccc2O[C@@H]1CN(C)S(=O)(=O)c1ccccc1`, the cytotoxicity call is “inactive”.
